# Assay outcomes from PubChem.
# DT40 TDP1 CPT: DT40-hTDP1 cell growth loss with CPT; chicken DT40 Tdp1-/-;hTDP1 cells + 20 nM CPT, ATP luminescence, 48 h; Potency, µM (top dose mostly 46.2 µM), for inactives: at the top dose activity change, negative = growth inhibition, actives largely listed as inhibitors; hit rate 12% among 420,000; further: potency means the concentration at half of the fitted maximal effect; nearly all actives have a fitted effect of over 55% in size
#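 Cell growth measured by CellTiter-Glo luminescence after a minimum 48 h, 37 C compound exposure with 20 nM CPT in Tdp1-knockout DT40 cells stably expressing hTDP1, seeded 400/well; qHTS titration format.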
# HT1080 IDH1KD tx: toxicity to HT-1080 IDH1 knockdown cells (counter line). Potency, µM (top dose mostly 46.1 µM), inactives show at the top dose activity, negative = toxicity, actives largely listed as cytotoxic. hit rate 2% among 360,000. HT-1080 IDH1 knockdown viability, ATP luminescence, 48 h;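 further: potency means the concentration at half of the fitted maximal effect; 0% = DMSO wells and -100% = cell-free medium wells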
#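 % activity derives from luminescence (CellTiter-Glo), normalised to DMSO and no-cell wells. HT-1080-IDH1KD cells, 750/well, had 48 h compound exposure at 37 °C.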
# ELG1 DNA repair: ELG1-dependent DNA repair inhibition; HEK293T ELG1-luciferase reporter, luminescence, 16 h; DNA damage induced by 5-fluorouridine; Potency, µM (series often up to 46.1 µM), for the others: at the top dose activity change, negative = inhibition, hits mostly inhibitors; hit rate 2.3% among 330,000; AID 504467; further: potency means the concentration at half of the fitted maximal effect; nearly all actives have a fitted effect of over 55% in size
#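 Reporter activity after DNA damage by 5-fluorouridine is monitored. Compound-treated cells incubate 16 hr at 37 °C, then ONE-Glo is added for 30 min before luminescence reading.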
# HT1080NT lethal: kills 2HG-producing HT-1080-NT fibrosarcoma cells. Potency, µM (titrated, usually from 46.1 µM), without a hit: at the highest dose activity, negative = less viability, most hits filed as cytotoxic. AID 686970. hit rate 1.6% among 360,000. HT-1080-NT fibrosarcoma viability, CellTiter-Glo ATP luminescence, 48 h;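 further: NT is the 2HG producing partner of a matched IDH1 knockdown line; potency means the concentration at half of the fitted maximal effect; 0% = DMSO-treated cells and -100% = media-only wells without cells; nearly all actives have a fitted effect of over 55% in size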
#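 Luminescent CellTiter-Glo readout after 48 hours of compound exposure at 37 degrees C defined viability of HT-1080-NT cells. Activity was normalized to DMSO wells and cell-free media wells; concentration-response curves were fitted and assigned curve classes.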
# IL-1B inflam inh: inhibitors of inflammasome signaling (IL-1 beta secretion). THP-1 LPS/ATP IL-1B secretion, AlphaLISA, 16 h; stronger effect = lower value. activity change, % at 57.5 µM. hit rate 4.7% among 360,000; in the data active means activity change below about -50%; inconclusive means mostly about -30% to -49%
#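 Secreted IL-1B measured by AlphaLISA bead assay after 16 h compound exposure of THP-1 cells; compounds (final up to 57.5 uM) added 1 h before LPS (250 ng/mL) and ATP (1.25 mM) stimulation; lower signal means less secretion.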
# TDP1 cell noCPT: qHTS for Inhibitors of human tyrosyl-DNA phosphodiesterase 1 (TDP1): qHTS in cells in absence of CPT; DT40 Tdp1-/- hTDP1 cells, no CPT, ATP luminescence, 48 h; Potency, µM (series often up to 46.2 µM), inactives show at the highest dose activity change, negative = growth inhibition, actives largely listed as inhibitors; hit rate 15% among 420,000; AID 686978, 2013; further: potency means the concentration at half of the fitted maximal effect; nearly all actives have a fitted effect of over 55% in size
#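 Growth kinetics read by CellTiter-Glo luminescence after ≥48 hr at 37 °C. Cells: DT40 Tdp1-/- stably carrying human TDP1, 400 per well, compound exposure in the absence of CPT (DMSO vehicle).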
# An asterisk follows results filed as active; ? = inconclusive; · = no result shown. Rows were chosen to be rich in hits. Some 19% of all compounds tested hit in one or more screens of this group. Unless noted, the call rests on the fitted dose curve; in most records, active means well fitted curve in the direction sought with a large enough effect; inconclusive means small, poorly fitted or top-dose-only effect, or another doubt; inactive means no such curve, though single readings can be large; an effect the other way counts as inactive or inconclusive. Unless noted, on the % scale 0 is the no-effect control and ±100 the full control effect.
SMILES,DT40 TDP1 CPT,HT1080 IDH1KD tx,ELG1 DNA repair,HT1080NT lethal,IL-1B inflam inh,TDP1 cell noCPT
COc1cc(/C=C(\C#N)c2ccccn2)ccc1OCc1ccccc1Cl,15µM*,4%,?,2%,-21,?
COc1ccc(-c2cc(C(F)(F)F)nc(SCCC(=O)NCc3ccccc3)n2)cc1,?,-16%,?,-18%,-16,18µM*
O=C(NC1CCCCCC1)c1ccc2c(c1)sc1nc(-c3ccccc3)cn12,9.2µM*,·,·,·,·,16µM*
CC(C)c1ccc(CN(Cc2ccco2)c2cnc(S(C)(=O)=O)nc2C(=O)Nc2ccccc2)cc1,18µM*,·,·,·,·,12µM*
Cc1ccc(NC(=O)c2ncn(CCCN3CCN(c4ncccn4)CC3)n2)cc1C,?,6%,·,4%,20,?
O=C(CN1CCCC1c1ccc2c(c1)OCCO2)NC(=O)Nc1ccccc1 (stereo not given),?,-4%,11%,-10%,-15,?
COc1ccc(CN2CCC(=O)N([C@H](CO)CC(C)C)CC2)cc1,?,12%,8%,0%,9,?
Cc1noc(C)c1S(=O)(=O)N1CCC(C(=O)NC2CCCc3ccccc32)CC1 (stereo not given),-10%,0%,1%,-4%,-10,-22%
COc1ccc(C(=O)C2CCCN(C(=O)c3cccnc3OC)C2)c(C)c1 (stereo not given),?,-4%,-16%,-2%,44,?
CCOC(=O)c1c(C)[nH]c(C(C)=NNC(=O)c2cccs2)c1C,12µM*,0%,?,-2%,-8,6.5µM*
N[C@@H](C(=O)O)[C@H](CC(=O)O)c1ccc(Cl)cc1,14%,·,·,·,·,-4%
O=C(CNc1cccc([N+](=O)[O-])c1)N1CCN(S(=O)(=O)c2ccc(Cl)cc2)CC1,?,-21%,-11%,2%,-4,?
COc1ccc(NC(=O)/C(C#N)=C\C=C\c2ccco2)cc1,8.2µM*,21µM*,?,?,-22,2.9µM*
O=C(NNc1c2ccccc2nc2ccccc12)c1ccccc1Cl,-23%,-7%,-8%,0%,60,?
CN(C(=O)c1cc([N+](=O)[O-])ccc1NCc1cccnc1)c1ccccc1,-18%,-1%,-2%,4%,2,-27%
Cc1[nH]nc2c1C(c1ccc(-c3ccccc3C#N)o1)C(C#N)=C(N)O2 (stereo not given),29µM*,11µM*,-13%,?,-56*,21µM*
Cc1cc(F)ccc1NC(=O)Cn1cc(S(=O)(=O)NC(C)C)c(S(=O)(=O)NC(C)C)c1,-8%,·,·,·,·,-4%
Cc1cc2[nH]c(=O)c(=O)[nH]c2cc1S(=O)(=O)NCc1ccc(Cl)cc1,-3%,9%,-1%,18%,11,2%
CN(Cc1ccc(-n2cccn2)cc1)Cc1nc(-c2cnccn2)no1,-1%,16%,1%,15%,22,-4%
CCCCNC(=O)c1nc(C2CCN(S(=O)(=O)c3ccccc3C(F)(F)F)CC2)oc1-c1ccccc1,23µM*,7%,·,1%,3,16µM*
CCCN(C(=O)c1ccc2c(=O)n3c(nc2c1)CCCCC3)c1cccc(Cl)c1,?,·,·,·,·,16µM*
COC(=O)C1=C(C(=O)OC)SC(=C2C(=S)C(C)(C)N(C(=O)C3CC3)c3ccccc32)S1,?,?,-8%,-3%,-50*,?
O=C(COC(=O)COc1ccccc1[N+](=O)[O-])Nc1ccc(S(=O)(=O)N2CCCCC2)cc1,0%,0%,-3%,1%,1,-18%
O=C(Nc1ccccc1)N1CCC(c2ccccc2)C1 (stereo not given),0%,2%,?,0%,-17,0%
O=C(NC(=S)NNC(=O)c1ccccc1O)c1ccccc1,?,-25%,-25%,?,47,29µM*
SMILES,DT40 TDP1 CPT,HT1080 IDH1KD tx,ELG1 DNA repair,HT1080NT lethal,IL-1B inflam inh,TDP1 cell noCPT
CC(C)(C)OC(=O)C[C@H]1C/C=C\C[C@@H](CC(=O)N(CCO)Cc2ccccc2)C(=O)N[C@@H](Cc2ccccc2)COC1=O,?,7%,?,11%,-16,?
C=C[C@H]1C(C(=O)OCC)=CC[C@@H](c2ccccc2)N1S(=O)(=O)c1ccc(C)cc1,23µM*,-17%,·,-15%,13,21µM*
O=C(Nc1ccncc1)c1cc(S(=O)(=O)N2CCCC2)ccc1Cl,?,-12%,0%,-2%,61,?
N=c1n(Cc2ccccc2)c2ccccc2n1CC(O)c1ccccc1 (stereo not given),10µM*,?,?,?,?,21µM*
COc1ccc(CCC(=O)N2c3ccccc3N=C(c3ccc(C(F)(F)F)cc3)C2C(=O)NC(C)C)cc1 (stereo not given),23µM*,?,·,?,50,?
COc1cc(NC(=O)CC2C(=O)N(c3cccc(C)c3)C(=O)N2Cc2ccc(F)cc2)cc(OC)c1 (stereo not given),?,·,·,·,·,21µM*
O=C(CN1C(=O)c2ccccc2C1=O)Oc1ccc(Cl)cc1,-19%,-5%,12%,-11%,16,7%
NC(=O)COc1ccc(C(=O)/C=C2/C(=O)Nc3ccccc32)cc1,7.3µM*,?,-3%,-26%,-100*,2.9µM*
O=C(CCc1ccccc1)NNC(=O)c1cc(Cl)ccc1O,?,?,?,-25%,74,23µM*
CCOC(=O)c1[nH]c2ccccc2c1NC(=O)c1ccc(S(=O)(=O)N2CCCCC2)cc1,?,-13%,-12%,-15%,13,23µM*
Cc1nc(N2CCOCC2)c2c(C(=O)N3CCN(c4cccc(C(F)(F)F)c4)CC3)c(C)oc2n1,?,·,·,·,·,-17%
CCOC(=O)c1nn(-c2ccccc2)c(=O)c2c(N)scc12,8.2µM*,1%,-17%,2%,19,15µM*
CS(=O)(=O)c1ccc(Cl)c(NC(=O)c2cccc(-n3cnnn3)c2)c1,-21%,-5%,-10%,-11%,4,?
Cc1ccc2c(c1)CC[C@H]1CC(=O)CC[C@@]21C,2%,·,·,·,·,-23%
CC1CC(C)CN(S(=O)(=O)c2ccc(C(=O)N3CCCC3)cc2)C1 (stereo not given),-16%,-6%,-30%,-3%,-5,?
CCOC(=O)C1CCN(C(=O)c2ccc(S(=O)(=O)Nc3ccccc3Cl)cc2)CC1,?,-12%,-6%,-6%,?,12µM*
